Test results: PubChem BioAssay (NCI)
About 83,000 compounds went through this panel and 20% of them were active in at least one assay; those are over-represented in the sample as a whole.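 Testing used 96-well plates and a 48-hour single-concentration exposure. Example: -40 means 40% of the starting cells died.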 Unmarked numbers belong to inactive results. Calls of active or inactive are those of the source. The calls were made as follows: active = growth percent below 10; inactive = the rest.

Assays:
Experiment in all cases: NCI-60 one-dose screen, 48 h (100 = growth as untreated, 0 = no growth, -100 = all killed)
Settings in all cases: 10 µM unless noted
[1] = test system: RPMI-8226 leukemia
[2] = test system: OVCAR-8 ovarian
[3] = test system: OVCAR-5 ovarian
[4] = test system: OVCAR-4 ovarian
[5] = test system: SK-OV-3 ovarian
[6] = test system: IGROV1 ovarian
[7] = test system: OVCAR-3 ovarian
[8] = test system: HS 578T breast
[9] = test system: NCI/ADR-RES ovarian
[10] = test system: T-47D breast

Structure (SMILES) | growth [1] | growth [2] | growth [3] | growth [4] | growth [5] | growth [6] | growth [7] | growth [8] | growth [9] | growth [10]
CC(C)(C)Nc1nc2c(OCCc3ccccc3)cccn2c1-c1ccc(Cl)cc1 | -16.1% (active) | 26.3% | 29.4% | 18.2% | 42.2% | 23.8% | 6.36% (active) | 70.3% | 4.99% (active) | 8.79% (active)
COc1cccc(N2CCN(c3ncnc4c3[nH]c3ccc(F)cc34)C[C@@H]2C)c1 | -34.7% (active) | -96.7% (active) | 0.0989% (active) | -56.5% (active) | -3.28% (active) | -30.2% (active) | -7.65% (active) | -18.7% (active) | 7.77% (active) | -52.6% (active)
COc1cccc(COc2ccc(/C=C3/C(=O)Nc4cc(Cl)ccc43)cc2)c1 | 78% | 90.8% | 96.1% | 96.6% | 100% | 87.6% | 105% | 91% | 90.3% | 80.6%
COc1ccc(/C=N/NC(=O)c2[nH]c3ccc(Br)cc3c2-c2ccccc2)o1 | 12.5% | -12.2% (active) | 39.9% | 68% | 38.1% | 19.7% | 16.6% | 11.5% | 19.9% | 78.4%
NS(=O)(=O)c1ccc(Nc2nc(Nc3ccccc3)nc(-n3nc(-c4ccccc4)cc3-c3ccccc3)n2)cc1 | 6.63% (active) | 40% | 78.1% | 37.9% | 65.8% | 25.6% | 31.5% | 64.6% | 45% | 36.9%
COc1ccc(C(=O)/C=C/c2ccc(OCc3ccc(C)cc3)c(OC)c2)cc1OC | 8.56% (active) | 49.1% | 95.4% | 60.9% | 100% | 84% | 76.8% | 91.4% | 53.7% | 45.6%
O=c1[nH]c2ccc(Cl)cc2cc1CSc1ccccc1Nc1nccc(-c2ccc(Cl)cc2)n1 | 84% | 96.5% | 114% | 89% | 122% | 82.7% | 89.3% | 91.2% | 117% | 84.8%
Clc1ccc2c(NCCCN3CCOCC3)c3oc4ccc(Cl)cc4c3nc2c1 | 67.8% | 35.6% | 47.4% | 87.4% | 89.3% | 42.9% | 104% | 84% | 42.5% | 91.4%
C#Cc1nc(C2=C(C)C(OC(=O)CCC(=O)O)CC2)cs1 (stereo not given) | 102% | 99.3% | 125% | 108% | 125% | 5.79% (active) | 121% | 92.5% | 89.7% | 98%
COc1ccc(/C=C2\SC(=Nc3cc(C)[nH]n3)NC2=O)cc1 | 88.2% | 103% | 90.3% | 97.4% | 85.7% | 97.3% | 104% | 91.4% | 98.3% | 85.2%
O=C1/C(=C/C2=Cc3ccccc3OC2)SC(=S)N1c1ccc(F)cc1 | 104% | 105% | 100% | 96.1% | 108% | 95.9% | 109% | 99.2% | 108% | 87.7%
OC1CCN(CCCOc2c3ccccc3nc3c2oc2ccccc23)CC1 | -24% (active) | -44.9% (active) | -8.63% (active) | 4.9% (active) | -10.8% (active) | -37.2% (active) | -18.7% (active) | 8.94% (active) | -17.9% (active) | 1.32% (active)
C#Cc1nc(C2=C(C)/C(=N/OCc3ccccc3)CC2)cs1 | -44.1% (active) | 21.2% | 54.6% | 16.7% | -22.3% (active) | -68.3% (active) | 74.2% | 70.9% | -3.32% (active) | 67.5%
CCOC(=O)c1c(Nc2ccccc2)nn2c(N)c(C#N)c(-c3ccc(Cl)cc3)nc12 | 86.1% | 42.5% | 78.5% | 44.1% | 59.4% | 70.5% | 81.8% | 33.8% | 71% | 68.5%
COc1ccc(/C=N/Nc2ccnc3cc(Cl)ccc23)cc1Cl | -37.8% (active) | -57.6% (active) | -71.9% (active) | -60.7% (active) | 123% | -59.5% (active) | -92.2% (active) | -53.5% (active) | 0.936% (active) | -62% (active)
Fc1ccc(-c2cc3nc(C(Cl)Cl)nc(-c4ccccc4)n3n2)cc1 | -16.1% (active) | 8.61% (active) | -20.3% (active) | -16.9% (active) | -18.6% (active) | 46.5% | -43.1% (active) | -18% (active) | 10.6% | 22.1%
Cn1cc(-c2cc(N)n3nc(-c4cn(C)c5ccc(Br)cc45)cc3n2)c2cc(Br)ccc21 | 64.3% | 86.8% | 100% | 86.1% | 110% | 76.4% | 109% | 111% | 86.5% | 101%
COc1cc(OC)c(C2C(Cl)C(=O)N2Nc2ncnc3ccccc23)cc1OC (stereo not given) | 106% | 104% | 105% | 104% | 113% | 83.5% | 116% | 107% | 105% | 96.1%
Nc1nc(N)c2c(n1)NC(c1ccc(F)cc1)CC(c1ccc(Nc3nc(NCCO)nc(Nc4ccc(Cl)cc4)n3)cc1)=N2 (stereo not given) | -37.6% (active) | 29% | 72% | 3.03% (active) | 84% | -25.9% (active) | 14.1% | 42.8% | 64.5% | 60%
Oc1c(Cl)cc(Cl)c2ccc(CN3CCCCC3)nc12 | 38.1% | 23% | 55.7% | 33.3% | 62.1% | 33.9% | 27.6% | 66.5% | 19.3% | 48.1%
Clc1ccc2c(NCCCn3ccnc3)c3oc4ccc(Cl)cc4c3nc2c1 | 82.8% | 71.9% | 86.7% | 95.7% | 83.4% | 58.9% | 98.8% | 91.1% | 74.1% | 78.2%
Clc1ccc2c(OCCCN3CCOCC3)c3oc4ccccc4c3nc2c1 | 29% | 31.2% | 35.1% | 59% | 71.8% | 19.7% | 69.5% | 38.4% | 36.3% | 40.8%
O=C(CCN1C(=O)/C(=C/c2ccccc2F)SC1=S)N1CCOCC1 | 59.7% | 99.6% | 94.2% | 99.1% | 135% | 61.9% | 99.8% | 101% | 99.8% | 59.3%
Cc1nc(-c2cc3ccccc3oc2=O)ccc1C(=O)/C=C/c1ccc(N2CCOCC2)cc1 | 93.4% | 81% | 101% | 72.4% | 88.7% | 82.6% | 87% | 59.7% | 67.3% | 80.2%
NS(=O)(=O)c1cccc(Nc2nc(SCC(=O)c3ccc(Br)cc3)nc3ccccc23)c1 | 46.1% | 39.5% | 115% | 43.6% | 90.1% | 85.4% | 44% | 59.6% | 82.8% | 31.9%
Nc1c(C(=O)Nc2ccc(C(F)(F)F)cc2)sc2nc(-c3cnccn3)cc(-c3cccs3)c12 | 72.2% | 66.7% | 102% | 63.5% | 88.1% | 83.9% | 96% | 70.3% | 78.2% | 90.3%
C[C@@H]1CN(c2ccc3ncc(C#Cc4cncc(C(=O)Nc5ccc(CN6CCN(C)CC6)c(C(F)(F)F)c5)c4)n3n2)C[C@H](C)O1 | -2.52% (active) | 0.405% (active) | -35.4% (active) | -10.1% (active) | -76.5% (active) | -5.72% (active) | -48.3% (active) | -37% (active) | -8.65% (active) | 15%
